Experimental data reported in the supplement of paper PMC10338343.
± gives the standard deviation.

Each sequence was assayed on MILI (PIWIL2) piRISC loaded with piRNA #1 (26 nt) (assay: pre-steady-state target cleavage rate (min^-1); guide: piRNA #1 5'p-UGAGGUAGUAGGUUGUAUAGUAUCCA; MIWI and MILI are mouse PIWI proteins and EfPiwi is from a freshwater sponge; tags in brackets are library labels; higher = faster piRNA-guided slicing of the target). Conditions: auxiliary factor: 500 nM mouse GTSF1.
Summary of the method: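 With or without 500 nM GTSF1 partner protein, 1 nM active affinity-purified piRISC carrying one synthetic guide was mixed with 0.1 nM transcribed, DNA-blocked target RNA library in HEPES–potassium acetate buffer at 33 °C for 0–8 or 0–960 min. Uncleaved targets were sequenced and normalised to depth and to weakly complementary targets, three trials were pooled, and k3 was capped at 0.0001 min^-1. The pre-steady-state cleavage rate came from a burst-and-steady-state fit.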

Sequence	pre-steady-state target cleavage rate
GGAGACCAUACUAUUCAACCUACAACCUCA	0.185 ± 0.021
GGAGACCAUACUAAUGAACCUACUACCUCA	0.0422 ± 0.011
GGAGACCAUACUAUACAACCAACUACCACA	0.00384 ± 0.0026
GGAGACCUAUCAAUACAACCUACUACCUGA	0.0265 ± 0.0091
GGAGACCUAUGAUUACAACCUUCUACCUCA	0.00235 ± 0.0023
GGAGAGGAUAGAAUACAACCUACUACCUCA	0.096 ± 0.01
GGAGACCUAUGAAUACAUCCUUCUACCUCA	0.00365 ± 0.0022
GGAGACCAUACUAUACUUGGAUGAUGGAGA [g15:g23:cont:t1A]	< 0.0001
GGAGACCUAUGAUAUGUUCAUACUACCUCA	< 0.0001
GGAGUAGGAUACUAUACAACCUACUACCUCA	0.145 ± 0.016
GGAGACCUAUGUAUACAUCCUACUACCUGA	0.0651 ± 0.017
GGAGACCUAUGUAUACUACCUAGUACCUCA	0.00575 ± 0.0022
GGAGACCUAUCUAUACAACCUACUAACUCA	0.0846 ± 0.017
GGAGUGGAUUCUAUACAACCUACUAGCUCA	0.0603 ± 0.012
GGAGACCUAUCUAUACAUCCUACAACCUCA	0.165 ± 0.014
